Screening data: PubChem, National Center for Advancing Translational Sciences (NCATS)
Sampled rows, rich in hits. Any-hit rate of the full collection: about 0.95%.
TexasRed autofl = Texas Red region autofluorescence; max dye-equivalent concentration, M; AID 587; Compound fluorescence, Texas Red channel, 547/618 nm; stronger effect = higher value; 0.06% of 59,000 active; in the data active means max dye-equivalent concentration above about 10 nM; inconclusive means between about 1.1 nM and that limit
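Texas Red-region profiling: compounds in 100 mM Tris pH 8.0 were read at 547/618 nm after 15 min at room temperature. Intensities were normalized against a six-point Texas Red standard series to give dye-equivalent concentration.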
Rhodamine fluor = rhodamine region autofluorescence; Rhodamine-region fluorescence, 547/598 nm, Tris buffer; stronger effect = higher value; max dye-equivalent concentration, M; 0.05% of 59,000 active; in the data active means max dye-equivalent concentration above about 11 nM; inconclusive means between about 1.1 nM and that limit
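Intrinsic compound fluorescence, ex 547 / em 598 nm, CCD imager. Tris 100 mM pH 8.0; 15 min RT. Output = rhodamine dye-equivalent concentration at each compound concentration.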
A488 fluor = A488 region autofluorescence; compound autofluorescence, A488 spectral region, dye equivalency; Compound Type: qHTS ECL - MLSMR; 0.1% of 59,000 active; max dye equivalency, M
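Read-out: relative fluorescence at 480/540 nm, expressed as Alexa 488 dye-equivalent concentration from a six-point A488 standard included per plate. Conditions: 100 mM Tris, pH 8.0; 15 min incubation, room temperature.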
Resorufin fluor = compound fluoresces in the resorufin spectral region; Compound fluorescence, resorufin region 547/598 nm, buffer; stronger effect = higher value; max dye-equivalent concentration, M; 0.04% of 59,000 active
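Read-out: intrinsic compound fluorescence at ex 547/em 598 nm after 15 min at RT in pH 8.0 Tris (100 mM). Values expressed as resorufin-equivalent concentration from per-plate standard series.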
A647 autofl = compound autofluorescence in A647 spectral region. max dye-equivalent concentration, M. Compound fluorescence, A647 channel (570/671 nm), Tris buffer. 59,000 tested, under 10 active. AID 592
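Compound fluorescence was measured in 100 mM Tris buffer, pH 8.0, after 15 min at room temperature, using 570 nm excitation and 671 nm emission filters. Signal was normalized to a per-plate Alexa 647 standard curve and expressed as dye-equivalent concentration at each compound concentration.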
Fluorescein fluor = compound fluoresces in the fluorescein spectral region; 0.91% of 59,000 active; AID 593; max fluorescein-equivalent concentration, M; Compound autofluorescence, 480/540 nm, fluorescein-equivalent; stronger effect = higher value; in the data active means max fluorescein-equivalent concentration above about 10 nM; inconclusive means between about 1.1 nM and that limit
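Autofluorescence profiling; 100 mM Tris, pH 8.0; incubation 15 min at RT; ex/em 480/540 nm; result as fluorescein-equivalent concentration.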
Each line names hits and unclear results; the compound was inactive in the other large screens. Unless noted, how the calls were made is not given here.

CC(=O)N1CCC[C@@]2(CCN(C(=O)Nc3ccccc3)C2)C1	none
CC(=O)OC[C@@H]1O[C@@H](Oc2cc(OC(C)=O)c3c(=O)cc(-c4ccc(OC(C)=O)c(OC(C)=O)c4)oc3c2)[C@H](OC(C)=O)[C@H](OC(C)=O)[C@@H]1OC(C)=O	none
CNC(=O)[C@@H]1O[C@@H](n2cnc3c(NCc4ccc(N)cc4)ncnc32)[C@@H](O)[C@H]1O	Fluorescein fluor inconclusive
Brc1ccc(-c2nnc3sc(CN4CCC5(CC4)OCCO5)cn23)cc1	Fluorescein fluor 1.1e-08M
CCCCCCOC(=O)C(C#N)c1nc2ccccc2nc1N1CCCCC1 (stereo not given)	Fluorescein fluor 1e-08M
O=c1ccn([C@@H]2O[C@@H](COP(=O)(O)OP(=O)(O)O)[C@H](O)[C@@H]2O)c(=O)[nH]1	Fluorescein fluor inconclusive
CC1CN(c2nc3ccccc3nc2C(C#N)C(=O)NC2CCCCC2)CC(C)O1 (stereo not given)	A488 fluor 1.4e-08M, Fluorescein fluor 2.9e-07M
CC(=O)O[C@H]1C(=O)[C@]2(C)[C@H]([C@H](OC(=O)c3ccccc3)[C@@]3(O)C[C@H](OC(=O)[C@@H](O)[C@@H](NC(=O)c4ccccc4)c4ccccc4)C(C)=C1C3(C)C)[C@]1(OC(C)=O)CO[C@@H]1C[C@@H]2O	none
O=C(O)[C@H]1CCCC[C@@H]1c1c2ccc(=O)c(O)c-2oc2c(O)c(O)ccc12	Fluorescein fluor inconclusive
Nc1n[nH]c2ccccc12	TexasRed autofl 2.9e-08M, Rhodamine fluor 1.5e-08M, Resorufin fluor 1.1e-08M, Fluorescein fluor inconclusive
Cn1cccc1C(=O)N1CCC[C@@]2(CCN(c3ccccc3)C2)C1	Fluorescein fluor 1.1e-08M
COc1cccc2c1C(=O)c1c(O)c3c(c(O)c1C2=O)C[C@@](O)(C(C)=O)C[C@@H]3O[C@H]1C[C@H](N)[C@H](O)[C@H](C)O1	TexasRed autofl 6.5e-08M, Rhodamine fluor 6.4e-08M, A488 fluor inconclusive, Resorufin fluor 5.9e-08M, Fluorescein fluor 2.2e-07M
C[C@@H]1C(=O)O[C@@H]2C[C@@]34[C@H]5C[C@@H](C(C)(C)C)[C@@]36[C@@H](OC(=O)[C@@H]6O)O[C@]4(C(=O)O5)[C@@]12O	none
CCCCNC(=O)C(C#N)c1nc2ccccc2nc1N1CCCC1 (stereo not given)	A488 fluor 1.2e-08M, Fluorescein fluor 2.3e-07M
COCCNc1ncnc2ccc(-c3cccc(OC)c3)cc12	Fluorescein fluor inconclusive
CCCCCCCCCCCCCCCCCC(=O)NC[C@@H](COP(=O)([O-])OCC[N+](C)(C)C)OCC	TexasRed autofl inconclusive
CCCCCCCCCCCCCCCCCCOC[C@@H](COP(=O)([O-])OCC[N+](C)(C)C)OC	TexasRed autofl inconclusive, Fluorescein fluor inconclusive
COCCn1c(=O)c(-c2ccccc2)nc2cnc(Oc3ccc(OC)cc3)nc21	none
COc1ccc(C2C=C(c3ccc(Cl)cc3)Nc3nc(NC(C)=O)nn32)cc1 (stereo not given)	Fluorescein fluor 2.8e-08M
N#CC1=C(N)SC(N)=C(C#N)C1CCc1ccccc1	Fluorescein fluor 1.2e-08M
Cc1cccc(-n2c(O)c(C=Nc3ccc4c(c3)OCO4)c3ccccc3c2=O)n1	A488 fluor inconclusive, Fluorescein fluor 5.8e-08M
COc1ccc2c3c(ccc2c1)N[C@H](C(=O)O)CC3	Fluorescein fluor inconclusive
CCCCC#Cc1nc(N)c2ncn([C@@H]3O[C@@H](C(=O)NCC)[C@H](O)[C@@H]3O)c2n1	none
C[C@@]12CCC(=O)C=C1CC[C@H]1[C@@H]2[C@@H](O)C[C@]2(C)[C@@H]1CC[C@@]2(O)C(=O)CO	Fluorescein fluor inconclusive
Cc1cccc(C)c1NC(=O)CN1CCN(CCCC(c2ccc(F)cc2)c2ccc(F)cc2)CC1	Fluorescein fluor 1e-08M
CC(C)COc1nc2ccccc2nc1C(C#N)C(=O)NC1CCCCC1 (stereo not given)	A488 fluor inconclusive, Fluorescein fluor 7.3e-08M
O=S(=O)(Nc1nc2ccccc2[nH]1)c1ccccc1	Fluorescein fluor 2.2e-08M
Cn1c(CN2CCCCC2)c(C#N)c2ccccc21	Fluorescein fluor 2.5e-08M
CCN(CC)c1nc2ccccc2nc1C(C#N)C(=O)NCCCOC (stereo not given)	Fluorescein fluor inconclusive
COc1ccc(CNC(=O)C(C#N)c2nc3ccccc3nc2N2CCN(C)CC2)cc1 (stereo not given)	none
O=c1cc(O)cc(/C=C\c2ccc(O)c(O)c2)o1	Fluorescein fluor inconclusive
